Bioassay records: PubChem BioAssay, The Scripps Research Institute Molecular Screening Center
Compounds with a hit are over-represented: about 1.8% of the library has one in this group of screens.
LYPLA2 inh: LYPLA2 (human) inhibition in PME1 counter-screen. inhibition, % at 5.9 µM. O95372. 320,000 tested, 0.38% active. recombinant LYPLA2, FP-Rh probe fluorescence polarization. AID 2177;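 active = inhibition above the screen-wide mean plus 3 SD, limit set per campaign, cut at about 26% in these data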;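 note: 0% = LYPLA2 with DMSO and 100% = wells lacking LYPLA2 enzyme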
Target sequence (O95372 whole entry, looked up): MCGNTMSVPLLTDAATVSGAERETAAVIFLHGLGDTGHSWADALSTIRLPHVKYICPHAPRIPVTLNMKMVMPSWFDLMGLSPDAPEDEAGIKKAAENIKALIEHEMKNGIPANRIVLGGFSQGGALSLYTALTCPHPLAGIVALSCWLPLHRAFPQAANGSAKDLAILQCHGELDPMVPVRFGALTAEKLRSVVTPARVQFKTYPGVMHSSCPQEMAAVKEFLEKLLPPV
PAD4 inh: blocks human protein arginine deiminase 4; recombinant PAD4, RCA probe fluorescence polarization; 330,000 tested, 0.41% active; inhibition, % at 6.36 µM; AID 485272; Q9UM07;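 active = percent inhibition above a cutoff equal to the mean of all tested compounds plus 3 SD, cut at about 15% in these data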;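 note: 0% = PAD4 with RCA probe and DMSO and 100% = probe without PAD4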
GSTO1 inh: GSTO1 inhibition, counter-screen for RBBP9 inhibitors | 300,000 tested, 1.1% active | inhibition, % at 5.96 µM | P78417 | recombinant GSTO1, activity-based probe fluorescence polarization;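 active = inhibition above the campaign mean inhibition plus 3 SD, cut at about 35% in these data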;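 note: 0% = GSTO1-1 with DMSO and 100% = wells lacking GSTO1-1 enzyme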
Target sequence (P78417 whole entry, looked up): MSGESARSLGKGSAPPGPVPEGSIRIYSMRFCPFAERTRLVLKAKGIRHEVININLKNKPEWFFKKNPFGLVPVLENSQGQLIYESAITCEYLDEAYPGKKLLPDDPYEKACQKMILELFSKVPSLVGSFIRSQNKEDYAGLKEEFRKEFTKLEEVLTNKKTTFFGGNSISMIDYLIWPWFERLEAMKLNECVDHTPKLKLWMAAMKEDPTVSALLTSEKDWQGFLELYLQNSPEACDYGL
Fam108B counter: counter-screen for RBBP9 inhibitors: inhibitors of mouse Fam108B; 300,000 tested, 0.33% active; inhibition, % at 9.51 µM; recombinant Fam108B, FP-Rh probe fluorescence polarization; AID 1947;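 active = inhibition above the screen mean inhibition plus 3 SD, computed separately per campaign, cut at about 18% in these data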;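 note: inhibitors lower polarization as less probe binds the enzyme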
PME-1 inh: PME-1 (human) inhibition | AID 2130 | 320,000 tested, 0.53% active | inhibition, % at 5.9 µM | recombinant PME-1, FP-Rh probe fluorescence polarization;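 active = inhibition above the campaign mean of all compounds plus 3 SD, cut at about 26% in these data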;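 note: competitive labeling of PME-1 active site by serine hydrolase directed probe; 0% = PME-1 with DMSO and 100% = wells lacking PME-1 enzyme; inhibitors block probe labeling so polarization falls and inhibition rises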
LYPLA1 counter: blocks human lysophospholipase 1, a PME1 counter-screen; recombinant LYPLA1, FP-Rh probe fluorescence polarization; O75608; inhibition, % at 5.9 µM; 320,000 tested, 0.16% active;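 active = inhibition above the mean of all tested compounds plus 3 SD, set per campaign, cut at about 14% in these data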;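 note: inhibitors block serine hydrolase probe labeling of LYPLA1 so polarization falls; 0% = enzyme with DMSO and 100% = wells lacking LYPLA1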
Target sequence (O75608 whole entry, looked up): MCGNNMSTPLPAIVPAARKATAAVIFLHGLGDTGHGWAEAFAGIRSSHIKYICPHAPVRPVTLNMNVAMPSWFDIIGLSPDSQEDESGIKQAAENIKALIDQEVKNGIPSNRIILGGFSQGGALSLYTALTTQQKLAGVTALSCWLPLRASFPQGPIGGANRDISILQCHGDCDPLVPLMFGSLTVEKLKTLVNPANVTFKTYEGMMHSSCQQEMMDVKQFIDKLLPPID
Fam108b inh conf: Fam108b (mouse) hydrolase inhibition, confirmation assay | shares compounds with Fam108B counter | inhibition, % at 9.51 µM | recombinant Fam108b, FP-Rh probe fluorescence polarization | 930 tested, 44% active;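 active = inhibition above a limit from the primary screen, the mean over all compounds plus 3 SD, cut at about 19% in these data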;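 note: 0% = median of active Fam108b wells and 100% = catalytically dead S170A mutant; inhibitors free the probe so polarization falls as inhibition rises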
Fam108b ABPP HTS: mouse ABHD17B inhibition; recombinant Fam108b, gel-based ABPP, fluorophosphonate probe; inhibition, % at 20 µM; shares compounds with Fam108B counter; 260 tested, 44% active; in the data active = inhibition above about 40%
Starred values were filed as active, the others as inactive; x = no result shown.

SMILES | LYPLA2 inh | PAD4 inh | GSTO1 inh | Fam108B counter | PME-1 inh | LYPLA1 counter | Fam108b inh conf | others
Cc1nc2cc(NS(=O)(=O)c3cccc4cccnc34)ccc2s1 | 0 | -1 | -6 | -3 | 3 | 4 | x
O=C(Nc1ccc2[nH]c(=S)sc2c1)Nc1ccccc1F | -2 | -4 | 2 | 26* | 78* | -6 | 49* | Fam108b ABPP HTS=90*
Oc1c(Br)cc(/C=N/Nc2nncc3ccccc23)cc1Br | -5 | 2 | 9 | 19* | 5 | 1 | 23*
COc1cc2c(cc1NC(=O)Nc1cccc(C)c1)oc1ccccc12 | 6 | -4 | -3 | 22* | 36* | -12 | 8
COc1ccccc1NC(=O)CSc1nccc(-c2ccco2)n1 | 7 | -2 | x | x | -1 | 1 | x
COc1ccccc1CC(=O)NNS(=O)(=O)c1ccc([N+](=O)[O-])cc1 | -3 | -6 | 7 | 21* | -4 | 2 | -13
CC(C)(C)OC(=O)NCCc1nnc(SCc2c(Cl)cccc2Cl)o1 | 9 | 0 | 7 | 2 | -1 | 2 | x
COc1cccc(C=NNC(=O)c2[nH]c(C)c(C(=O)NN=Cc3cccc(OC)c3O)c2C)c1O | x | x | x | x | x | x | x | Fam108b ABPP HTS=95*
Cc1ccc(NS(=O)(=O)c2ccc(N3CCN(c4ccc(O)cc4)CC3)c([N+](=O)[O-])c2)c(C)c1 | 12 | -1 | 2 | 21* | 23 | -5 | 9
COc1cccc(Nc2nc(-c3cccc(N4C(=O)c5ccccc5C4=O)c3)cs2)c1 | -6 | 3 | 0 | 31* | 12 | -17 | 16
CCOC(=O)c1ccc(Nc2cc(C)nc(-c3ccccc3)n2)cc1 | -35 | -5 | -17 | 18* | -26 | -31 | -13
Cc1nc(-c2ccc(C(=O)Nc3cccc(Br)c3)cc2)cs1 | -12 | -2 | -2 | -4 | -14 | -15 | x
CN(C)S(=O)(=O)c1cccc(NC(=S)N/N=C/c2cc(Br)ccc2O)c1 | -15 | 0 | -55 | 29* | 38* | -16 | 3
Oc1ccc(C=NNc2ccnc3cc(Cl)ccc23)c(O)c1O | x | x | x | x | x | x | x | Fam108b ABPP HTS=80*
O=C(O)c1cc(N/N=C/c2c(O)ccc3ccccc23)ccc1Cl | 4 | 7 | 21 | 19* | 31* | 4 | 19*
Cc1cc(NC(=O)Nc2ccccc2)n(C(C)(C)C)n1 | 8 | 3 | -6 | 1 | -2 | 3 | x
Cc1cc(NC(=O)c2cccc(S(=O)(=O)N3c4ccccc4CC3C)c2)no1 (stereo not drawn) | 4 | 3 | 0 | -2 | 1 | -4 | x
COc1ccc(-c2nc(C#N)c(NCCc3ccccc3)o2)cc1OC | 9 | -2 | -7 | 11 | 9 | 7 | x
Cc1ccc(C(=O)O)cc1N1C(=O)c2cccc3c([N+](=O)[O-])ccc(c23)C1=O | 7 | 1 | -10 | 27* | 32* | 1 | 23*
CCn1c2ccccc2c2cc(NC(=O)c3ccc([N+](=O)[O-])cc3)ccc21 | 9 | 1 | 9 | 25* | 5 | 0 | -1
CCC(=O)NC(=S)Nc1ccc(NC(=O)c2ccc([N+](=O)[O-])cc2Cl)cc1 | 10 | -2 | -19 | 34* | 6 | -1 | 5
COc1ccc(NC(=O)c2cc3c(-c4ccc(OC)c(OC)c4)nn(C)c3s2)cc1OC | 2 | -3 | 3 | 46* | 17 | 9 | -1
CC(C)Oc1ccc(CCNC(=O)CC2C(=O)NCCN2C)cc1 (stereo not drawn) | -5 | -7 | -13 | -6 | -4 | -1 | x
Nc1ccc(Sc2ccccc2Cl)nc1 | 2 | 4 | -6 | -1 | -3 | 2 | x
Cc1c(C)c2ccc(OCC(=O)Nc3ccccc3C(N)=O)cc2oc1=O | -6 | 4 | 4 | 2 | 4 | 0 | x
SMILES | LYPLA2 inh | PAD4 inh | GSTO1 inh | Fam108B counter | PME-1 inh | LYPLA1 counter | Fam108b inh conf | others
O=[N+]([O-])c1cccc(-c2csc(N/N=C/c3cccc(O)c3)n2)c1 | -10 | -2 | -10 | 32* | 11 | -14 | 31*
CCOC(=O)/C=C/C(=O)OCc1csc(CC(=O)Nc2ccccc2C)n1 | -4 | -4 | 11 | -6 | -11 | -8 | x
CCCn1c(SCC(=O)Nc2cc(Cl)ccc2OC)nc(O)cc1=O | -8 | -8 | x | x | -13 | -6 | x
Cc1ccccc1OCCC(=O)N(CC(C)C)c1c(N)n(Cc2ccccc2)c(=O)[nH]c1=O | 0 | -4 | x | x | 3 | -1 | x
Cc1c(Br)c(O)c(Br)c2sc(=O)oc12 | 0 | -1 | 74* | 29* | 18 | -6 | 1
CC(C)n1c(=S)[nH]c2cc(Cl)ccc21 | 2 | 0 | 6 | 8 | 3 | 2 | x
COc1cccc(OCCn2cc(/C=N/NC(=O)c3ccncc3)c3ccccc32)c1 | 6 | 5 | -10 | 25* | 25 | 3 | 2
COc1ccc(NC(=O)c2cccc(N3C(=O)c4ccc(C(=O)Nc5ccc(OC)c(O)c5)cc4C3=O)c2)cc1O | 16 | -1 | 13 | 21* | 20 | 0 | 26*
Cc1csc(CN(C)C(=O)CC2C(=O)NCCN2Cc2ccc(F)cc2Cl)n1 (stereo not drawn) | 2 | -1 | 1 | -1 | -5 | 0 | x
Cc1ccc(-c2nc(Nc3ccc(O)cc3)c3ccccc3n2)cc1 | 9 | -7 | -11 | 35* | 41* | -6 | 3
O=c1[nH]c(-[n+]2ccc3ccccc3c2)c(/C=N/N=C(\[O-])c2ccccc2)s1 | 2 | 0 | 11 | 18* | 14 | 3 | 17
COC(=O)c1ccc(NC(=O)Cn2c([N+](=O)[O-])cnc2C)cc1 | 4 | -3 | 12 | -2 | -1 | 1 | x
COc1ccc(OC)c(-c2csc(NC(=O)CSc3ccc([N+](=O)[O-])cc3)n2)c1 | -29 | 3 | -13 | 21* | 10 | -35 | 14
COc1cc(/C=N/n2c(-c3ccc4c(c3)NC(=O)CO4)csc2=Nc2cccc(C)c2)ccc1O | 15 | 4 | -1 | 21* | 9 | -1 | 8
CCN(CC)c1ccc(/C=N/Nc2nc3ccccc3[nH]2)c(O)c1 | 7 | -11 | -22 | 21* | 7 | -4 | 19*
O=C(/C=C/c1ccc(O)cc1)c1c(O)cc(O)cc1O | 11 | -6 | 13 | 2 | 0 | 1 | x
C=CCOc1c(/C=N\NC(N)=O)cccc1OC | -3 | -8 | 11 | -2 | 1 | -1 | x
COc1cccc(C=NNc2nc(Nc3ccc([N+](=O)[O-])cc3)nc(N3CCCC3)n2)c1O | x | x | x | x | x | x | x | Fam108b ABPP HTS=90*
COCCn1c(N)c(C#N)c2nc3ccccc3nc21 | 3 | -6 | 27 | 2 | -1 | 3 | x
CC1=CC(C)(C)N2C(=O)C3(SCC(=O)N3c3ccc(O)cc3)c3cc(C)cc1c32 (stereo not drawn) | -3 | -6 | -7 | 4 | 0 | -1 | x
